Data: publication PMC7862700, “An all-to-all approach to the identification of sequence-specific readers for epigenetic DNA modifications on cytosine”

Molecular target: T1, ELK1 (Homo sapiens, UniProt P19419 1-428)
T1 sequence: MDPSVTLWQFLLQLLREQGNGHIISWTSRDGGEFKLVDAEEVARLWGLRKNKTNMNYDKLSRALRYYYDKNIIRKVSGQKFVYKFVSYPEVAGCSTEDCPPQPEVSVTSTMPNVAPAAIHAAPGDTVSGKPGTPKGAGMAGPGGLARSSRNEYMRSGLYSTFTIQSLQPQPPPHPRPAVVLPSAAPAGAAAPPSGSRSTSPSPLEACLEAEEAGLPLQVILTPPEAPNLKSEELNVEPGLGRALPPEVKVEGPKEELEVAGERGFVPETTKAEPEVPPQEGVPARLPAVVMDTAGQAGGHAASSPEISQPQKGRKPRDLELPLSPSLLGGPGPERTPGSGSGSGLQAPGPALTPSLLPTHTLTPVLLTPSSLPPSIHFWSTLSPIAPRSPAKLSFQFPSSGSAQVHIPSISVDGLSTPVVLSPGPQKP
Test: DAPPL (digital affinity profiling via proximity ligation, sequencing); 10 mM Tris-HCl pH 7.5, 50 mM NaCl, 1 mM DTT, 4% glycerol, room temperature, 30 min; GST-TFs on glutathione beads, 16-mer random dsDNA library, 0.1% formaldehyde crosslink after washing; high values mean tight binding
Conditions: protein: recombinant; tags: N-terminal GST; dsDNA, one strand shown
In short: (§1)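 Sequencing on an Illumina NextSeq500 followed washing, crosslinking with 0.1% formaldehyde, proximity ligation (BsaI/T4 ligase, 1 h, 37 °C) and PCR amplification of pools that had been incubated for 30 min at room temperature with 200 nmole of a random double-stranded 16-mer DNA library in Tris/NaCl/DTT/glycerol buffer. Each pool held DNA-barcoded human transcription factors, expressed in yeast as GST fusions and captured on glutathione beads, plus a tag-only sample. Binding signal is a hexamer's read frequency for a factor divided by its frequency in the tag-only sample.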

Sequence	binding signal
TAGGCA	1.03 fold enrichment (6-mer frequency, TF over GST control)
ACATGA	1.01 fold enrichment (6-mer frequency, TF over GST control)
GTATTG	1.01 fold enrichment (6-mer frequency, TF over GST control)
GCCCTG	1.12 fold enrichment (6-mer frequency, TF over GST control)
ATCACG	1.04 fold enrichment (6-mer frequency, TF over GST control)
TGGTGA	1.04 fold enrichment (6-mer frequency, TF over GST control)
ACGCGC	1.12 fold enrichment (6-mer frequency, TF over GST control)
ACCTGT	1.05 fold enrichment (6-mer frequency, TF over GST control)

Molecular target: T2, GABPA (Homo sapiens, UniProt Q06546 1-454)
T2 sequence: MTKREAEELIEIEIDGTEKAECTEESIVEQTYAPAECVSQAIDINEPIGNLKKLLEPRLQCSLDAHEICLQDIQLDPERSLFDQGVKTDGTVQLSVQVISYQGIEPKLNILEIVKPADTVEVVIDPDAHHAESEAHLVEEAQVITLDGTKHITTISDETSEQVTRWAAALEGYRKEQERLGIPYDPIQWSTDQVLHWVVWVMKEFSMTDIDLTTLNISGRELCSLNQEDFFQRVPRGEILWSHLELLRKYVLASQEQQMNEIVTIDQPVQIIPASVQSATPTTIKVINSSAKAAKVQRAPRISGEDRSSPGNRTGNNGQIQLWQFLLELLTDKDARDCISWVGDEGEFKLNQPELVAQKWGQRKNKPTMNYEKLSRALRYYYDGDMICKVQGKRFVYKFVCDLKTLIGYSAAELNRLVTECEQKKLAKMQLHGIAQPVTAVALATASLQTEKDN
Test: as above
Conditions: protein: recombinant; tags: N-terminal GST; dsDNA, one strand shown
In short: as §1

Sequence	binding signal
AAAGGC	1.1 fold enrichment (6-mer frequency, TF over GST control)
CGCCAC	1.04 fold enrichment (6-mer frequency, TF over GST control)
CATATG	1.09 fold enrichment (6-mer frequency, TF over GST control)
GTATTG	1.04 fold enrichment (6-mer frequency, TF over GST control)
AACGCG	1.04 fold enrichment (6-mer frequency, TF over GST control)
GCGCCG	1.03 fold enrichment (6-mer frequency, TF over GST control)
CCTAGG	1.04 fold enrichment (6-mer frequency, TF over GST control)
CAGCTC	1.01 fold enrichment (6-mer frequency, TF over GST control)
ACGCGC	1.07 fold enrichment (6-mer frequency, TF over GST control)
ACCTGT	1 fold enrichment (6-mer frequency, TF over GST control)
GTGGCC	1.06 fold enrichment (6-mer frequency, TF over GST control)

Molecular target: T3, ERG (Homo sapiens, UniProt P11308 1-479)
T3 sequence: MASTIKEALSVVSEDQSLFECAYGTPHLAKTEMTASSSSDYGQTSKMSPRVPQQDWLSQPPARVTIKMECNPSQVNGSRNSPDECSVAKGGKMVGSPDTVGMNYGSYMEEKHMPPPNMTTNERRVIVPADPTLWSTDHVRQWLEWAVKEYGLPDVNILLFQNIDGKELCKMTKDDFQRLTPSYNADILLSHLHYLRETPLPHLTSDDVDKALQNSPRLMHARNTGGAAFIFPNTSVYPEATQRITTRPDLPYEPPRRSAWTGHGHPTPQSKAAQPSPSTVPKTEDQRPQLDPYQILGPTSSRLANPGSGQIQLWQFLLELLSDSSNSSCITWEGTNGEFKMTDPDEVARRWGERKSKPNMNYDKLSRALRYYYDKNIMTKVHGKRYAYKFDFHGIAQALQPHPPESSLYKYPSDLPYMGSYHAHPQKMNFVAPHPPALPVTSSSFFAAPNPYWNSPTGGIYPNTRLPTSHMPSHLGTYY
Test: as above
Conditions: protein: recombinant; tags: N-terminal GST; dsDNA, one strand shown
In short: as §1

Sequence	binding signal
TAGGCA	1.06 fold enrichment (6-mer frequency, TF over GST control)
CATATG	1.07 fold enrichment (6-mer frequency, TF over GST control)
GCCCTG	1 fold enrichment (6-mer frequency, TF over GST control)
CCTAGG	1 fold enrichment (6-mer frequency, TF over GST control)
GTGTCT	1.1 fold enrichment (6-mer frequency, TF over GST control)
GTGGCC	1.1 fold enrichment (6-mer frequency, TF over GST control)

Molecular target: ELF1 (Homo sapiens, UniProt P32519 1-619)
Test: as above
Conditions: protein: recombinant; tags: N-terminal GST; dsDNA, one strand shown
In short: as §1

ELF1, sequence (P32519 whole entry): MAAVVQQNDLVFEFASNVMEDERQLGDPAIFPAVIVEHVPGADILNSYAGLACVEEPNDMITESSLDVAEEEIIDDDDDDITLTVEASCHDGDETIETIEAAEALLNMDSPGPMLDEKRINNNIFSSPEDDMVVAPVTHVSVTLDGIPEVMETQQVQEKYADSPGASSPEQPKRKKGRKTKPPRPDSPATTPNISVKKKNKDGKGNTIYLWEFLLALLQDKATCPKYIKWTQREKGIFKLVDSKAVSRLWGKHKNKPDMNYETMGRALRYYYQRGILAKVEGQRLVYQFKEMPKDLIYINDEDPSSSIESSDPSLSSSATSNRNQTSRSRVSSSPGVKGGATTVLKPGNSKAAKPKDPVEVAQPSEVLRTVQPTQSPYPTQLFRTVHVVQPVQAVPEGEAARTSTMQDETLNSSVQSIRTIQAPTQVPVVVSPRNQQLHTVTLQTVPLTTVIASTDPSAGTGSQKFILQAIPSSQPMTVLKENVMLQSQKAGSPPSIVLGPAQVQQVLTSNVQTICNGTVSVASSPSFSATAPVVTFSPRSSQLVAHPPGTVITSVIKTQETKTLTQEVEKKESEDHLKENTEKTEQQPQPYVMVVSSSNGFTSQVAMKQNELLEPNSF

Sequence	binding signal
TAGGCA	1.02 fold enrichment (6-mer frequency, TF over GST control)
CGCCAC	1.08 fold enrichment (6-mer frequency, TF over GST control)
GTATTG	1.04 fold enrichment (6-mer frequency, TF over GST control)
GCCCTG	1.06 fold enrichment (6-mer frequency, TF over GST control)
AACGCG	1.05 fold enrichment (6-mer frequency, TF over GST control)
ATCACG	1.03 fold enrichment (6-mer frequency, TF over GST control)
CCTAGG	1.07 fold enrichment (6-mer frequency, TF over GST control)
CAGCTC	1.06 fold enrichment (6-mer frequency, TF over GST control)
GTGTCT	1.06 fold enrichment (6-mer frequency, TF over GST control)
ACGCGC	1.05 fold enrichment (6-mer frequency, TF over GST control)
GTGGCC	1.05 fold enrichment (6-mer frequency, TF over GST control)
